The results in this text go back to PubChem BioAssay (NCATS).

SMILES strings stand for the structures. Results filed as inconclusive are left out. Active and inactive are the calls of the source. Calls follow the shape of the dose curve; as a rule, active = well fitted inhibition curve with a large enough effect in the main read-out, with a control signal flat (not every such curve was filed as active); inconclusive = small, poorly fitted or top-dose-only effect, or effect the other way, or a change in a side signal; inactive = no such curve, though single readings can be large or run the other way.

A short description of the assay: Nrf2 qHTS screen for inhibitors: Validation (AID 493153).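 As to activity change, negative = inhibition: A549 cells with ARE-driven firefly luciferase reporter reporting Nrf2 activity; % of control where 0% means no effect.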 To be noted: A549 ARE-Fluc reporter, 18-24 h; Potency: luciferase luminescence; viability change: measured here: cytotoxicity max response; luciferase luminescence, at 46.1 µM (top of the series); activity change, negative = inhibition: at the top concentration. From the text: NIH Molecular Libraries Probe Production Network [MLPCN] NIH Chemical Genomics Center [NCGC] MLPCN Grant: R03-MH092170-01 Assay Provider: Shyam Biswal, Johns Hopkins University Assay Overview: Nrf2 is a transcription factor that maintains cellular redox homoestasis and protects cells from xenobiotics. Nrf2 binds to the antioxidant response element (ARE) to induce gene expression of a broad spectrum of genes that encode for antioxidants. […] Finding a small molecule that act as an inhibitor of Nrf2 function would represent a novel therapeutic target that could lead to improvement in survival of patients undergoing chemo- and/or radio- therapy. 1. Shibata, T., et al., Genetic Alteration of Keap1 Confers Constitutive Nrf2 Activation and Resistance to Chemotherapy in Gallbladder Cancer. Gastroenterology, 2008. 2. Sjoblom, T., et al., The consensus coding sequences of human breast and colorectal cancers. Science, 2006. 314(5797): p. 268-74.
Assay Protocol Summary: A concentration-response assay was performed with A549 ARE_Fluc cells which are suspended in 5% FBS OPTI-MEM. Five uL were dispensed into 1536-well white TC-treated plate using the Kalypsys dispenser to achieve a density of 5000 cells/well in all columns except column 1. The plate is incubated at 37deg C at 5% CO2 for 2 hours before 23 nL of compounds are added with the Kalypsys pin tool equipped with a 1,536-pin array containing 10-nL slotted pins (FP1S10, 0.457-mm diameter, 50.8 mm long; V&P Scientific). The control compounds Budesonide and Staurosporine are both added at a concentration of 2mM and Budesonide is also added as a 1:10 titration, starting at 200uM, to achieve dose-response. After an 18-24 hour incubation at 37deg C at 5% CO2, 5ul of medium is added to column 1. Afterwards 1ul of 5x of CellTiter-Fluor (Promega) is added to every well. The plate is then incubated at 37deg C at 5% CO2 for 30 minutes before they are read on the ViewLux (Perkin Elmer) for a fluorescent read Ex=405(10)/Em=525(10) for a 3 second exposure, 2x binning, and high gain. Then 3 uL of 3x BugLite is dispensed into all wells and the plate is incubated at ambient room temperature for 15 minutes. Afterwards another ViewLux read is performed using the clear filter to get a luminescent read with the settings of 40 second exposure, 2x binning, and high gain. Cytotoxicity is assessed through the first fluorescent read and then biochemical activity against Nrf2 is measured in the luminescent read.
On the technique in general: Quantitative high-throughput screening tests each substance at several concentrations.
As for `CCN(CC)CCNC(=O)c1ccc(NC(C)=O)cc1`, the “activity change, negative = inhibition” value was -9.11% (inactive) and the viability change was found to be 16.6%.

Consider `Cc1ccc(=O)n(-c2ccccc2)c1`, for which the “activity change, negative = inhibition” value is 16.1% (inactive) and the viability change is -2.33%.

For the compound `CC(C)[N+](C)(CCOC(=O)C1c2ccccc2Oc2ccccc21)C(C)C`, the viability change was -4.32% and the “activity change, negative = inhibition” value was -11.4% (inactive).

`CO[C@@]1(NC(=O)CSCC#N)C(=O)N2C(C(=O)O)=C(CSc3nnnn3C)CS[C@@H]21`: the “activity change, negative = inhibition” value was 1.42% (inactive) and the viability change came out at 1.13%.

As for `CCc1cccc(N(C)C(N)=Nc2cccc3ccccc23)c1`, the viability change was -0.401% and the “activity change, negative = inhibition” value is 10.9% (inactive).

As for `COc1cc2c(cc1OC)-c1cc(=Nc3c(C)cc(C)cc3C)n(C)c(=O)n1CC2`, the viability change was -6.02% and the “activity change, negative = inhibition” value is -21.4% (inactive).

In the case of `CCC(=O)c1ccc2c(c1)N(CCCN(C)C)c1ccccc1S2`, the viability change is -14.9% and the “activity change, negative = inhibition” value was -3.23% (inactive).

With `OC(CCN1CCCCC1)(c1ccccc1)C1CCCCC1` (stereo not given), the viability change was -0.392% and the “activity change, negative = inhibition” value is 4.5% (inactive).

For the compound `CN1C[C@H](C(=O)N[C@]2(C)O[C@@]3(O)[C@@H]4CCCN4C(=O)[C@H](Cc4ccccc4)N3C2=O)C[C@@H]2c3cccc4[nH]cc(c34)C[C@H]21`, the “activity change, negative = inhibition” value is -0.16% (inactive) and the viability change is -1.86%.

As for `CN1CCN(C2=Nc3ccccc3Oc3ccc(Cl)cc32)CC1`, the “activity change, negative = inhibition” value is -1.15% (inactive) and the viability change was -14.3%.

Take `Nc1c2c(nc3ccccc13)CCCC2O` (stereo not given): the viability change was found to be 6.52% and the “activity change, negative = inhibition” value is 3.23% (inactive).

On to `C=CCc1ccccc1OCC(O)CNC(C)C` (stereo not given), for which the viability change was -7.73% and the “activity change, negative = inhibition” value was 6.68% (inactive).

Turning to `CC[N+](C)(C)c1cccc(O)c1`, the viability change is 0.744% and the “activity change, negative = inhibition” value was 9.39% (inactive).

Turning to `NC(Cc1ccc(Cl)cc1)C(=O)O` (stereo not given), the “activity change, negative = inhibition” value was 4.57% (inactive) and the viability change is -1.14%.

With `CC(C)COCC(CN(Cc1ccccc1)c1ccccc1)N1CCCC1` (stereo not given), the viability change came out at 2.97% and the “activity change, negative = inhibition” value was 21.1% (inactive).

For `C#CCN(C)CCCOc1ccc(Cl)cc1Cl`, the viability change is -1.92% and the “activity change, negative = inhibition” value was 9.82% (inactive).

`CNC1(C)C2CCC(C2)C1(C)C` (stereo not given): the “activity change, negative = inhibition” value is 3.72% (inactive) and the viability change turned out to be 3.39%.

For the compound `O=C(O)CCCCCCCC(=O)O`, the “activity change, negative = inhibition” value is 9.81% (inactive) and the viability change was determined as 9.01%.

As for `CCCN(CCC)C(=O)C(CCC(=O)O)NC(=O)c1ccccc1` (stereo not given), the viability change is -16.1% and the “activity change, negative = inhibition” value was 9.07% (inactive).

As for `CCO/C([O-])=N/c1c[n+](N2CCOCC2)no1`, the “activity change, negative = inhibition” value is -13% (inactive) and the viability change is 7.49%.
